# In ChEMBL document CHEMBL1157539, “Thousands of chemical starting points for antimalarial lead identification” (Nature, 2010):
# Tested on: Plasmodium falciparum
# Test: GSK_TCMDC: Inhibition of Plasmodium falciparum 3D7 in whole red blood cells, using parasite LDH activity as an index of growth. Test compounds present at 2uM
# Assay type: functional
row,SMILES,Inhibition
1,CN1C(=O)C(=NN=C(S)N2CCOCC2)c2ccccc21,95%
2,Cl.N=C(N)Nc1ccc(OCCCCCOc2ccc(NC(=N)N)cc2)cc1,99%
3,Cc1cc(N2CC=CCC2)nc(NC(=N)Nc2ccc(Cl)cc2)n1,100%
4,CCCC(C)NC(=O)C(N)Cc1cccc(I)c1.O=C(O)C(F)(F)F (stereo not given),95%
5,COc1ccc(Nc2ncc3c(-c4cccc(NC(=O)c5ccc(N)cc5)c4)c[nH]c3n2)cc1OC,84%
6,CC(C)CCCC(C)NC[C@@H](O)[C@H](Cc1ccccc1)NC(=O)c1cc(N2CCCC2=O)cc(N(c2ccccc2)S(C)(=O)=O)c1 (stereo not given in full),99%
7,COc1cc(Cc2cnc(NCCN3CCNCC3)nc2N)ccc1OCc1ccc(C(F)(F)F)cc1,98%
8,CCc1sc(N2CCC(C)CC2)nc1C(=O)Nc1ccc(F)cc1C(F)(F)F,94%
9,CN(C)CC(=O)N(Cc1ccc(Cl)c(Cl)c1)Cc1csc(-c2ccc(CNCc3ccccc3)cc2)n1.O=C(O)C(F)(F)F,96%
10,CC(=O)Nc1ncc(C(=O)Nc2cccc(-c3cccc(-c4nc5cc(F)ccc5[nH]4)c3)c2)s1,100%
11,C(=N\Nc1nccc2sc(-c3cccnc3)cc12)/c1ccncc1,100%
12,CCc1ccc(CN2CCC(C(=O)Nc3ccc(-c4nc5ccccc5[nH]4)cc3)CC2)o1,99%
13,CCCCCCCn1c(=N)n(CC(O)c2ccc(Cl)c(Cl)c2)c2ccccc21.Cl (stereo not given),98%
14,Cc1cc(-c2c[nH]c3ncc(-c4cccc5ncccc45)cc23)ccc1C(=O)O.O=C(O)C(F)(F)F,99%
15,CC(CN1CCN(C)CC1)C(=O)Nc1ccc(-c2cccc(-c3nc4cc(C(F)(F)F)ccc4[nH]3)c2)cc1 (stereo not given),99%
16,COc1ccccc1C1CCN(C2CCC(NC(=O)/C=C/c3cc(F)c(F)cc3F)CC2)CC1 (stereo not given),85%
17,O=C(NCCN1Cc2ccccc2C1=O)c1ccc(Oc2ccc(C(=O)NCCN3Cc4ccccc4C3=O)cc2)cc1,99%
18,CCC(C)(C)c1ccc(N2C(N)=NC(N)=NC2(C)C)cc1.Cl,91%
19,Cc1cc(CN2CCC(C(=O)Nc3ccc(-c4nc5ccccc5[nH]4)cc3)CC2)oc1C,95%
20,CCCCCCN1CCC(NCc2ccc(CN(C)C)cc2)CC1.O=C(O)C(F)(F)F,92%

row,SMILES,Inhibition
1,Cc1cccc2nc(-c3cccc(-c4cccc(NC(=O)c5ccncc5)c4)c3)[nH]c12,100%
2,Cc1cc(OCC2CCN(c3ncc(C(=O)NC4CC4)cc3Cl)CC2)ccc1F,96%
3,CC(C)NCc1ccc(-c2ccc(CN3CCCC(c4ccccc4)C3)cc2)c(C(=O)NCC2CCCCC2)c1.O=C(O)C(F)(F)F (stereo not given),97%
4,COc1cc2c(cc1OCCN1CCC(N3CCCCC3)CC1)N(C(=O)/C=C/c1ccccc1Cl)CC2,100%
5,O=C(Nc1cccc(CN2CCCN(Cc3cccnc3)CC2)c1)c1ccc(Cl)c(Cl)c1.O=C(O)C(F)(F)F,84%
6,N#Cc1ccc(CN2CCC(Oc3ccc(NC(=O)c4ccsc4)cc3Cl)C2)cc1.O=C(O)C(F)(F)F (stereo not given),88%
7,N#Cc1nc2ccc(OCCN(Cc3ccccc3C(F)(F)F)c3ccc(C#N)c(C(F)(F)F)c3)cc2s1,93%
8,CS(=O)(=O)CCNCc1nc(-c2ccc3c(=O)[nH]cnc3c2)cs1,86%
9,CS(=O)(=O)CCNCc1ccc(-c2ccc3c(Nc4ccc(F)cc4Cl)ccnc3c2)o1,100%
10,O=C(N[C@H]1CCN(Cc2ccc(OCCCN3CCCCC3)cc2)C1)c1ccc2ccccc2c1,97%
11,N=C(NCc1ccc(O)cc1)Nc1nc(-c2ccc(OCCCn3ccnc3)cc2)cs1,100%
12,Cl.c1ccc(COc2ccc(Nc3ncnc4cnc(-c5ccc(CN6CCCCC6)o5)cc34)cc2)cc1,90%
13,CCN(CC)CCNc1c2ccc(Cl)cc2nc2ccc(OC)nc12.Cl,100%
14,CC(C)(C)c1cc2cc(Nc3ccnc4cc(-c5nccs5)ccc34)ccc2[nH]1.Cl,100%
15,CCc1cc(CNC2CCN(CCc3c(F)cnc4ccc(OC)nc34)CC2)cc2c1OCCO2.Cl,100%
16,CN1CCN(Cc2ccc(-c3ccc4c(Nc5ccc(Cl)cc5F)ccnc4c3)o2)CC1,100%
17,CN(CCC1CCN(C(=O)/C=C/c2ccc(Cl)c(Cl)c2)CC1)C1CCC(c2c[nH]c3ccccc23)CC1 (stereo not given),87%
18,Cc1cc(C2CCN(CCCCNC(=O)c3ccc(NC(=O)c4ccc(Cl)cc4)cc3)CC2)c(C)cc1OCc1ccccn1.Cl,96%
19,Cc1cccc2nc(-c3cccc(-c4cccc(NC(=O)Nc5ccc(Cl)cc5)c4)c3)[nH]c12,100%
20,O=C(NCCCCCN1CCCN(C(=O)Nc2ccc(Cl)c(C(F)(F)F)c2)CC1)C1CC1c1ccc(Cl)c(Cl)c1 (stereo not given),100%

# Tested on: Plasmodium falciparum
# Test: GSK_TCMDC: Inhibition of Plasmodium falciparum Dd2 in whole red blood cells, using parasite LDH activity as an index of growth. Test compounds present at 2uM
# Assay type: functional
row,SMILES,Inhibition
1,CN1C(=O)C(=NN=C(S)N2CCOCC2)c2ccccc21,54%
2,Cl.N=C(N)Nc1ccc(OCCCCCOc2ccc(NC(=N)N)cc2)cc1,100%
3,Cc1cc(N2CC=CCC2)nc(NC(=N)Nc2ccc(Cl)cc2)n1,78%
4,CCCC(C)NC(=O)C(N)Cc1cccc(I)c1.O=C(O)C(F)(F)F (stereo not given),65%
5,COc1ccc(Nc2ncc3c(-c4cccc(NC(=O)c5ccc(N)cc5)c4)c[nH]c3n2)cc1OC,31%
6,CC(C)CCCC(C)NC[C@@H](O)[C@H](Cc1ccccc1)NC(=O)c1cc(N2CCCC2=O)cc(N(c2ccccc2)S(C)(=O)=O)c1 (stereo not given in full),97%
7,COc1cc(Cc2cnc(NCCN3CCNCC3)nc2N)ccc1OCc1ccc(C(F)(F)F)cc1,4%
8,CCc1sc(N2CCC(C)CC2)nc1C(=O)Nc1ccc(F)cc1C(F)(F)F,65%
9,CN(C)CC(=O)N(Cc1ccc(Cl)c(Cl)c1)Cc1csc(-c2ccc(CNCc3ccccc3)cc2)n1.O=C(O)C(F)(F)F,32%
10,CC(=O)Nc1ncc(C(=O)Nc2cccc(-c3cccc(-c4nc5cc(F)ccc5[nH]4)c3)c2)s1,93%
11,C(=N\Nc1nccc2sc(-c3cccnc3)cc12)/c1ccncc1,94%
12,CCc1ccc(CN2CCC(C(=O)Nc3ccc(-c4nc5ccccc5[nH]4)cc3)CC2)o1,94%
13,CCCCCCCn1c(=N)n(CC(O)c2ccc(Cl)c(Cl)c2)c2ccccc21.Cl (stereo not given),100%
14,Cc1cc(-c2c[nH]c3ncc(-c4cccc5ncccc45)cc23)ccc1C(=O)O.O=C(O)C(F)(F)F,77%
15,CC(CN1CCN(C)CC1)C(=O)Nc1ccc(-c2cccc(-c3nc4cc(C(F)(F)F)ccc4[nH]3)c2)cc1 (stereo not given),96%
16,COc1ccccc1C1CCN(C2CCC(NC(=O)/C=C/c3cc(F)c(F)cc3F)CC2)CC1 (stereo not given),0%
17,O=C(NCCN1Cc2ccccc2C1=O)c1ccc(Oc2ccc(C(=O)NCCN3Cc4ccccc4C3=O)cc2)cc1,95%
18,CCC(C)(C)c1ccc(N2C(N)=NC(N)=NC2(C)C)cc1.Cl,4%
19,Cc1cc(CN2CCC(C(=O)Nc3ccc(-c4nc5ccccc5[nH]4)cc3)CC2)oc1C,9%
20,CCCCCCN1CCC(NCc2ccc(CN(C)C)cc2)CC1.O=C(O)C(F)(F)F,26%

row,SMILES,Inhibition
1,Cc1cccc2nc(-c3cccc(-c4cccc(NC(=O)c5ccncc5)c4)c3)[nH]c12,78%
2,Cc1cc(OCC2CCN(c3ncc(C(=O)NC4CC4)cc3Cl)CC2)ccc1F,96%
3,CC(C)NCc1ccc(-c2ccc(CN3CCCC(c4ccccc4)C3)cc2)c(C(=O)NCC2CCCCC2)c1.O=C(O)C(F)(F)F (stereo not given),53%
4,COc1cc2c(cc1OCCN1CCC(N3CCCCC3)CC1)N(C(=O)/C=C/c1ccccc1Cl)CC2,41%
5,O=C(Nc1cccc(CN2CCCN(Cc3cccnc3)CC2)c1)c1ccc(Cl)c(Cl)c1.O=C(O)C(F)(F)F,19%
6,N#Cc1ccc(CN2CCC(Oc3ccc(NC(=O)c4ccsc4)cc3Cl)C2)cc1.O=C(O)C(F)(F)F (stereo not given),79%
7,N#Cc1nc2ccc(OCCN(Cc3ccccc3C(F)(F)F)c3ccc(C#N)c(C(F)(F)F)c3)cc2s1,47%
8,CS(=O)(=O)CCNCc1nc(-c2ccc3c(=O)[nH]cnc3c2)cs1,96%
9,CS(=O)(=O)CCNCc1ccc(-c2ccc3c(Nc4ccc(F)cc4Cl)ccnc3c2)o1,98%
10,O=C(N[C@H]1CCN(Cc2ccc(OCCCN3CCCCC3)cc2)C1)c1ccc2ccccc2c1,32%
11,N=C(NCc1ccc(O)cc1)Nc1nc(-c2ccc(OCCCn3ccnc3)cc2)cs1,89%
12,Cl.c1ccc(COc2ccc(Nc3ncnc4cnc(-c5ccc(CN6CCCCC6)o5)cc34)cc2)cc1,13%
13,CCN(CC)CCNc1c2ccc(Cl)cc2nc2ccc(OC)nc12.Cl,99%
14,CC(C)(C)c1cc2cc(Nc3ccnc4cc(-c5nccs5)ccc34)ccc2[nH]1.Cl,97%
15,CCc1cc(CNC2CCN(CCc3c(F)cnc4ccc(OC)nc34)CC2)cc2c1OCCO2.Cl,94%
16,CN1CCN(Cc2ccc(-c3ccc4c(Nc5ccc(Cl)cc5F)ccnc4c3)o2)CC1,100%
17,CN(CCC1CCN(C(=O)/C=C/c2ccc(Cl)c(Cl)c2)CC1)C1CCC(c2c[nH]c3ccccc23)CC1 (stereo not given),9%
18,Cc1cc(C2CCN(CCCCNC(=O)c3ccc(NC(=O)c4ccc(Cl)cc4)cc3)CC2)c(C)cc1OCc1ccccn1.Cl,65%
19,Cc1cccc2nc(-c3cccc(-c4cccc(NC(=O)Nc5ccc(Cl)cc5)c4)c3)[nH]c12,94%
20,O=C(NCCCCCN1CCCN(C(=O)Nc2ccc(Cl)c(C(F)(F)F)c2)CC1)C1CC1c1ccc(Cl)c(Cl)c1 (stereo not given),1%
